# Values joined by “and” are separate entries in the source; they are usually repeats but may differ in a detail not shown here. Identical values can stand only once. Inconclusive results are not listed. Active and inactive are the calls of the source. Unless noted, the call rests on the fitted dose curve; in most records, active means well fitted curve in the direction sought with a large enough effect; inconclusive means small, poorly fitted or top-dose-only effect, or another doubt; inactive means no such curve, though single readings can be large; an effect the other way counts as inactive or inconclusive.
# Columns and labels:
# [1] = target: N-terminal Xaa-Pro-Lys N-methyltransferase 1 (Homo sapiens) (UniProt Q9BV86); assay: Confirmatory qHTS for Inhibitors of N-terminal methyltransferase 1 (NTMT1): MTaseGlo Assay (AID 1645874); further: nearly all actives have a fitted effect of over 65% in size; further: potency means the concentration at half of the fitted maximal effect;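 on activity change, negative = inhibition: luminescence from SAH made as NTMT1 methylates SPKRIA peptide using SAM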
# N-terminal Xaa-Pro-Lys N-methyltransferase 1 (Homo sapiens), sequence (Q9BV86 whole entry, looked up): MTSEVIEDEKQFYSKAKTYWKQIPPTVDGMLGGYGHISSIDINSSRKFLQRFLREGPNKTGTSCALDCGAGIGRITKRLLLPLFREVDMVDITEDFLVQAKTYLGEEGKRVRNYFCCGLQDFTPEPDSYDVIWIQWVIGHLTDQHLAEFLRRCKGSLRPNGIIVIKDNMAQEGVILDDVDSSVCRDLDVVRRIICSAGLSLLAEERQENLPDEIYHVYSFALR
# How it was run: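 MTase-Glo luminescence measured SAH formed by 125 nM NTMT1 from 100 uM SAM and 1 uM SPKRIA peptide over 30 min at room temperature, following 15 min compound preincubation. Percent inhibition against no-enzyme and DMSO controls gave 4-parameter Hill fits.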
# [2] = target: Rap guanine nucleotide exchange factor 3 (Homo sapiens) (UniProt O95398); assay: Confirmatory qHTS for agonist of cAMP-regulated guanine nucleotide exchange factor 3 (EPAC1) (AID 1645881);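 further: EPAC1 catalysed release of BODIPY-GDP from Rap1B seen as fluorescence loss; 100% = effect of cAMP agonist control; nearly all actives have a fitted effect of over 75% in size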
# Rap guanine nucleotide exchange factor 3 (Homo sapiens), sequence (O95398 whole entry, looked up): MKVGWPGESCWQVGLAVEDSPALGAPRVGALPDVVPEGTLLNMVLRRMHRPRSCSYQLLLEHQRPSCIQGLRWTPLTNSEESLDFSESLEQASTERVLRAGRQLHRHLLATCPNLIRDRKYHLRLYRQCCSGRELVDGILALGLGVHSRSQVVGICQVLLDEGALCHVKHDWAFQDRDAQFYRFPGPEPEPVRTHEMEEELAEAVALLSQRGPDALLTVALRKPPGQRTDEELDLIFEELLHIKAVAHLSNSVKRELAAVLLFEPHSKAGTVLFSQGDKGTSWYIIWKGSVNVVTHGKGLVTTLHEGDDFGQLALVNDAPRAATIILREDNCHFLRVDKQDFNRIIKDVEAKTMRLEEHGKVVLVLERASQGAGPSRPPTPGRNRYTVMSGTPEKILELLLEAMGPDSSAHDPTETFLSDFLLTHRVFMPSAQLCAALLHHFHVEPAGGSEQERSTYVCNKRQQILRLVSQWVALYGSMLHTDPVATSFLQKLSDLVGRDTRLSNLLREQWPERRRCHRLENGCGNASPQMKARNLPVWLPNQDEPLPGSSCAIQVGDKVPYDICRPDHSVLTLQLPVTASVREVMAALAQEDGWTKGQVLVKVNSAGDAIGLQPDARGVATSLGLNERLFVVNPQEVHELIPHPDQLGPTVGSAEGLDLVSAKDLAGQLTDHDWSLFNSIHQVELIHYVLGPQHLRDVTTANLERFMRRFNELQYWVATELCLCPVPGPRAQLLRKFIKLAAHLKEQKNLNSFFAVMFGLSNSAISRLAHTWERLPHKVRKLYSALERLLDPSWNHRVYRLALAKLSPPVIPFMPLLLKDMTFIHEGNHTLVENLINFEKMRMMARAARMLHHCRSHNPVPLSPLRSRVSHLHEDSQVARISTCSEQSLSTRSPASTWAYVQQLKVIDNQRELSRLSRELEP
# [3] = target: Rap guanine nucleotide exchange factor 4 (Homo sapiens) (UniProt Q8WZA2); assay: Confirmatory qHTS for agonist of cAMP-regulated guanine nucleotide exchange factor 4 (EPAC2) (AID 1645884);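 further: nucleotide exchange releases bodipy-GDP from Rap1 and this lowers its fluorescence; on the % scale 0 is the no-effect control and ±100 the full control effect; nearly all actives have a fitted effect of over 65% in size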
# Rap guanine nucleotide exchange factor 4 (Homo sapiens), sequence (Q8WZA2 whole entry, looked up): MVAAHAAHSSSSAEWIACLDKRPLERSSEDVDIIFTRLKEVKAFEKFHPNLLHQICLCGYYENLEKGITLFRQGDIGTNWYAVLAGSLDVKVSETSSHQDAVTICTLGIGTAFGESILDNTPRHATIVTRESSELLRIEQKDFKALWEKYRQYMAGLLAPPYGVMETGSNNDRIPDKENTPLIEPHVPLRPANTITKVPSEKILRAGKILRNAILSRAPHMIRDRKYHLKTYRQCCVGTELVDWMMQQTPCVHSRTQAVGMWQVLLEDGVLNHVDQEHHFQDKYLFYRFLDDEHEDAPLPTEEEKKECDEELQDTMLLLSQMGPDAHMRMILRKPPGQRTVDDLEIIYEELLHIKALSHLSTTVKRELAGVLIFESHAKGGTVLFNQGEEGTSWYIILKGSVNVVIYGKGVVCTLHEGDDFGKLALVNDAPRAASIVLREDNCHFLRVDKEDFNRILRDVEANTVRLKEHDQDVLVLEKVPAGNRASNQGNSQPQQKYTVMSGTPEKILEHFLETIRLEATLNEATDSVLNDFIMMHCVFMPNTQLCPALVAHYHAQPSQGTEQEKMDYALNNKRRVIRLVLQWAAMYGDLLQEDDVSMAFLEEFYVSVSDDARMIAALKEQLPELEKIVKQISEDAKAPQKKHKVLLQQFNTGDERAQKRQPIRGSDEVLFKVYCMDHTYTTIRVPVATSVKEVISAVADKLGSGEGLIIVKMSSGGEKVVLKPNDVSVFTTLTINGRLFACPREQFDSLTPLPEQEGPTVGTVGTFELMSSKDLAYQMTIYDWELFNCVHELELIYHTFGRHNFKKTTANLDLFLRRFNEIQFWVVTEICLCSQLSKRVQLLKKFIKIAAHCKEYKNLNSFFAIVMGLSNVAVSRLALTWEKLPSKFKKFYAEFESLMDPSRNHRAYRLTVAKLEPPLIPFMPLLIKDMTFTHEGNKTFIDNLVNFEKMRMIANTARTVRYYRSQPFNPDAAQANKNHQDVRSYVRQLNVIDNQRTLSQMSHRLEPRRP
# [4] = target: Rap guanine nucleotide exchange factor 4 (Homo sapiens) (UniProt Q8WZA2); assay: Confirmatory qHTS for antagonist of cAMP-regulated guanine nucleotide exchange factor 4 (EPAC2) (AID 1645885); further: on the % scale 0 is the no-effect control and ±100 the full control effect; nearly all actives have a fitted effect of over 25% in size
# [5] = target: Rap guanine nucleotide exchange factor 3 (Homo sapiens) (UniProt O95398); assay: Counterscreen qHTS for antagonist of cAMP-regulated guanine nucleotide exchange factor 3 (EPAC1) (AID 1645888); further: % of control where 0% means no effect
# How it was run: (§1)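 Measured: fluorescence of BODIPY-GDP bound to Rap1B, which falls as exchange proceeds. Conditions include 50 uM competing GDP, 5 and 30 min reads, and a later cAMP challenge for antagonist detection.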
# [6] = Primary qHTS for inhibitors of nuclear receptor binding SET domain protein 2 (NSD2) in an isogenic RCH-ACV NSD2 p.E1099K mutant (9B) (AID 1645876); further: potency means the concentration at half of the fitted maximal effect; nearly all actives have a fitted effect of over 70% in size
# [7] = Primary qHTS for inhibitors of nuclear receptor binding SET domain protein 2 (NSD2) in an RCH-ACV wild type WT cells (2C) (AID 1645877); further: potency means the concentration at half of the fitted maximal effect; nearly all actives have a fitted effect of over 70% in size
# [8] = target: Rap guanine nucleotide exchange factor 3 (Homo sapiens) (UniProt O95398); assay: Confirmatory qHTS for antagonist of cAMP-regulated guanine nucleotide exchange factor 3 (EPAC1) (AID 1645880); further: nearly all actives have a fitted effect of over 55% in size; further: potency means the concentration at half of the fitted maximal effect
# How it was run: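 Released BODIPY-GDP fluoresces less than Rap1-bound BODIPY-GDP; the signal is followed at 480/540 nm at 5-min intervals over 30 min, after 5 min at room temperature. Reactions contain 100 nM EPAC1, 250 nM RAP1B-BODIPY-GDP and 50 uM GDP; results are normalized to ATA and DMSO.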
# [9] = target: Rap guanine nucleotide exchange factor 3 (Homo sapiens) (UniProt O95398); assay: Counterscreen qHTS for agonist of cAMP-regulated guanine nucleotide exchange factor 3 (EPAC1) (AID 1645889); further: nearly all actives have a fitted effect of over 40% in size; further: potency means the concentration at half of the fitted maximal effect
# How it was run: as §1
# [10] = NCATS anti-infectives library activity on HEK293 viability as a counter-qHTS vs the C. elegans viability qHTS (AID 1745854); further: on the % scale 0 is the no-effect control and ±100 the full control effect
# How it was run: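 CellTiter-Glo luminescence, read on a CCD imager, scored viability of HEK293 cells after 24 hr compound exposure at 37C. Library tested in several concentrations, 1:5 steps, up to 41.7 uM; digitonin served as control.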
# [11] = target: Glutathione peroxidase 1 (Homo sapiens) (UniProt P07203); assay: Primary qHTS Assay for Inhibitors of Recombinant Selenoprotein Glutathione Peroxidase 1 (GPX1) (AID 1845191); further: nearly all actives have a fitted effect of over 65% in size
# Glutathione peroxidase 1 (Homo sapiens), sequence (P07203 whole entry, looked up): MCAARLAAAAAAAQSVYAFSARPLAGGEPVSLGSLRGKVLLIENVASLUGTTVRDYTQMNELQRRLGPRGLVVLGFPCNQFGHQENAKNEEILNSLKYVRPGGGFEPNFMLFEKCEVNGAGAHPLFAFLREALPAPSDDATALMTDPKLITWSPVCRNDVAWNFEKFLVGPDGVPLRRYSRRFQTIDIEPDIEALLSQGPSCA
# How it was run: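 GPX1 10 nM, GR 100 nM, GSH 1 mM, NADPH 0.5 mM, CHP 0.5 mM (final). 30-min cpd preincubation, RT. Ex340/Em450 read t=0, t=15 min.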
# [12] = target: Phospholipid hydroperoxide glutathione peroxidase GPX4 (Homo sapiens) (UniProt P36969); assay: Primary qHTS Assay for Inhibitors of Recombinant Selenoprotein Glutathione Peroxidase 4 (GPX4) (AID 1845192); further: nearly all actives have a fitted effect of over 65% in size; on activity change, negative = inhibition: on the % scale 0 is the no-effect control and ±100 the full control effect
# Phospholipid hydroperoxide glutathione peroxidase GPX4 (Homo sapiens), sequence (P36969 whole entry, looked up): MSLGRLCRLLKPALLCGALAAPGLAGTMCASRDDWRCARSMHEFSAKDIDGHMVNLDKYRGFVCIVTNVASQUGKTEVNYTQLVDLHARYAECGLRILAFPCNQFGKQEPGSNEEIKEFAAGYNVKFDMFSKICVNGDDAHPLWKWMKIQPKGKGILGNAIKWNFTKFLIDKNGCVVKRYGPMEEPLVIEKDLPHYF
# How it was run: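 qHTS, GR-coupled: GPX4 200 nM + cpd 30 min RT → GSH 1 mM, NADPH 0.5 mM, GR 100 nM → CHP 0.5 mM start; fluor 340/450 at t0 and t15 min; no-enzyme wells as control.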
# [13] = qHTS drug screen for cell cycle checkpoint inhibitors in PARPi-resistant BRCA-mutant ovarian cancer cell lines. (AID 1963452; calls by dose curve; further: potency means the concentration at half of the fitted maximal effect); details: PEO1/OlaR viability, CellTiter-Glo luminescence, 96 h; for Z-AUC: stronger effect = lower value
# How it was run: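 PEO1, PEO4 and PEO1/OlaR ovarian cancer cells, 600 per well, exposed 96 h at 37C to a dilution series. Viability read by CellTiter-Glo luminescence, normalized to DMSO and empty wells; activity summarized as Z-AUC.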
# [14] = NCATS anti-infectives library activity on the primary C. elegans qHTS viability assay (AID 1745855; calls by dose curve)
# How it was run: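 Titration-based screen in worms: eggs hatched overnight in M9, L1 larvae fed TOP10 capsules in S medium with compound, incubated 21 °C for 7 days; fluorescent objects gated by size and intensity at days 0, 3 and 7.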
# [15] = target: Tyrosine-protein kinase Yes (Homo sapiens) (UniProt P07947); assay: qHTS for small molecule inhibitors of Yes1 kinase: Primary Screen (AID 686947);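 further: plate controls were DMSO with enzyme for no effect and no-enzyme DMSO wells for full effect; nearly all actives have a fitted effect of over 60% in size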
# Tyrosine-protein kinase Yes (Homo sapiens), sequence (P07947 whole entry, looked up): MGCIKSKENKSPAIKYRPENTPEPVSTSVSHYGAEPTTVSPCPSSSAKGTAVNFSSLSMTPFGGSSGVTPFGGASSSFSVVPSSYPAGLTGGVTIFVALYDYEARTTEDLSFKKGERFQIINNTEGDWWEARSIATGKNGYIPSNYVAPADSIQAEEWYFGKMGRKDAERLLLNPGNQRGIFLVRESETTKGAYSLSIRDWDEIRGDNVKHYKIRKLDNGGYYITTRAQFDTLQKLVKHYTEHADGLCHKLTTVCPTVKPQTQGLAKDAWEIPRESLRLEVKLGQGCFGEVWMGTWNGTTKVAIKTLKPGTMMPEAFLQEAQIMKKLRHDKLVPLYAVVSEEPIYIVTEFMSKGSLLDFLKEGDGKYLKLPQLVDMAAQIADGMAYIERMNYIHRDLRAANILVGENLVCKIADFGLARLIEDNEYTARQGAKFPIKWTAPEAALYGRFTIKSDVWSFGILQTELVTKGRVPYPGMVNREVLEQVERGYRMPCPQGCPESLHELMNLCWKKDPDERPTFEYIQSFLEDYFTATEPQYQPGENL
# How it was run: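 In this qHTS format, inhibition is expressed relative to DMSO controls with enzyme (maximum) and without enzyme (minimum). The 60 min room-temperature reaction uses 0.1 mM ATP, with ADP detected by luminescence.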
# [16] = qHTS for small molecule inhibitors of Yes1 kinase: Counter Assay (AID 686950);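 further: no kinase present so only ADP-Glo detection of a fixed ADP amount is tested; luminescence from ADP-Glo reporting ADP in a fixed ATP and ADP mixture; 0% = DMSO wells with ATP plus ADP and -100% = ATP-only wells without ADP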
# How it was run: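 Measuring interference with ADP-Glo, the assay ran 60 min at room temperature on an ATP/ADP mix lacking enzyme. Values were normalized to ATP-plus-ADP (maximum) and ATP-only (minimum) DMSO controls.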
# [17] = target: Catechol O-methyltransferase (Homo sapiens) (UniProt P21964); assay: Confirmatory Screen for Target Class Profiling of Small Molecule Inhibitors of Methyltransferases (AID 1745852; calls by dose curve; further: potency means the concentration at half of the fitted maximal effect; on activity change, negative = inhibition: on the % scale 0 is the no-effect control and ±100 the full control effect); details: MTase-Glo luminescence, SAH detection, recombinant enzyme; measured here: COMT max response; stronger effect = lower value
# Catechol O-methyltransferase (Homo sapiens), sequence (P21964 whole entry, looked up): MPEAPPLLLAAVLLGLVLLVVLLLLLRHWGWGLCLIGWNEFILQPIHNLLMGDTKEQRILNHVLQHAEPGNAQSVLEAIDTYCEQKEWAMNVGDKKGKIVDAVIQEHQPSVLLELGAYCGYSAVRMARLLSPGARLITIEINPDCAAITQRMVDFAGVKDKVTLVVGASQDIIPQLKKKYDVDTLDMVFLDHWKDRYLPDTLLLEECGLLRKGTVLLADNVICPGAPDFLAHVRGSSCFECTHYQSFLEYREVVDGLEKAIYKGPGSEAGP
# [18] = target: Guanidinoacetate N-methyltransferase (Homo sapiens) (UniProt Q14353); assay: as above; details: MTase-Glo luminescence, SAH detection, recombinant enzyme; activity change, negative = inhibition: at 57.3 µM (top of the series) unless noted
# [19] = target: Nicotinamide N-methyltransferase (Homo sapiens) (UniProt P40261); assay: as above; details: MTase-Glo luminescence, SAH detection, recombinant enzyme; measured here: NNMT max response; stronger effect = lower value
# Nicotinamide N-methyltransferase (Homo sapiens), sequence (P40261 whole entry, looked up): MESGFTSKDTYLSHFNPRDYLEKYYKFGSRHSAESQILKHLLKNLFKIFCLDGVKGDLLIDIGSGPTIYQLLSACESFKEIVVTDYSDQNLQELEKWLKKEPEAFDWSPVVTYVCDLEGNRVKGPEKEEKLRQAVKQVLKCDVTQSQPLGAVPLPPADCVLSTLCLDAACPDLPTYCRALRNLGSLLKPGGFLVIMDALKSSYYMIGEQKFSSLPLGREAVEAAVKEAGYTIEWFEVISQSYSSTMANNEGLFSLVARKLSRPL
# [20] = target: Phenylethanolamine N-methyltransferase (Homo sapiens) (UniProt P11086); assay: as above; details: MTase-Glo luminescence, SAH detection, recombinant enzyme; measured here: PNMT max response; stronger effect = lower value
# Phenylethanolamine N-methyltransferase (Homo sapiens), sequence (P11086 whole entry, looked up): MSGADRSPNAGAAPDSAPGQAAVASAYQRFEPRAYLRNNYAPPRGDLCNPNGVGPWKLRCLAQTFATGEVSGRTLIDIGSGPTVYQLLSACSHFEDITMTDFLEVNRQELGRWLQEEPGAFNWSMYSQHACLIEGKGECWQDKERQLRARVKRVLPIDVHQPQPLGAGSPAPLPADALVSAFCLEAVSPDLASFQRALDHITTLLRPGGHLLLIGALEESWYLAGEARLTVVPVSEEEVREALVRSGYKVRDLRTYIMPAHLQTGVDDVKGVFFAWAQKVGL
# [21] = measured here: PEO1 parental Z-AUC
smiles,measurement,setting,value
CC(NC(=O)c1sc2ncccc2c1-n1cccc1)c1ccccc1 (configuration not stated),Potency,[1],28.2 µM (active)
same,Potency,[2],inactive
same,Potency,[3],inactive
same,Potency,[4],inactive
same,Potency,[5],inactive
Cc1c(Cl)ccc2sc(N3CCN(C(=O)C4CC4)CC3)nc12,Potency,[1],inactive
Cc1c(O)cccc1C(=O)NC(CSc1ccccc1)C(O)CN1CC2CCCCC2CC1C(=O)NC(C)(C)C (configuration not stated),Potency,[6],23.5 µM (active)
same,Potency,[7],20.9 µM (active)
Cc1cccc(NC(=O)c2sc3nc(-c4cc5ccc(O)cc5oc4=O)[nH]c(=O)c3c2C)c1,Potency,[1],6.02 µM (active)
same,Potency,[8],inactive
same,Potency,[5],inactive
same,Potency,[9],50.1 µM (active)
O=C(CCCCCCNC(=O)c1cnc(N(c2ccccc2)c2ccccc2Cl)nc1)NO,Potency,[6],2.63 µM (active)
same,Potency,[7],2.09 µM (active)
same,outcome,[10],inactive
same,Potency,[11],inactive
same,Potency,[12],inactive
same,Z-AUC,[13],0.102 (inactive)
same,Z-AUC,[13]; [21],-0.152
same,Z-AUC,[13]; measured here: PEO4 Z-AUC,-0.286
C[C@]12CCCN1CC1=NNC(=O)c3cc(F)cc4[nH]c2c1c34,Potency,[6],10.5 µM (active)
same,Potency,[7],3.72 µM (active)
same,outcome,[10],inactive
same,Potency,[14],inactive
same,Potency,[11],inactive
same,Potency,[12],inactive
same,Z-AUC,[13],-0.827 (inactive)
same,Z-AUC,[13]; [21],-0.713
same,Z-AUC,[13]; measured here: PEO4 Z-AUC,0.783
O=C(CSc1nc(-c2ccc(F)cc2)nc2c1Cc1ccccc1O2)Nc1cccc(C(=O)O)c1,Potency,[1],6.02 µM (active)
same,Potency,[8],6.01 µM (active) and 151 nM (active)
same,Potency,[2],inactive
same,Potency,[3],inactive
same,Potency,[4],inactive
same,Potency,[5],inactive
Nc1nonc1-c1nc2cnccc2n1C1CCCCC1,outcome,[15],inactive
same,outcome,[16],inactive
same,Potency,[6],5.17 µM (active)
same,Potency,[7],2.91 µM (active)
same,activity,[17],-23.3%
same,Potency,[18],27.1 µM (active)
same,activity,[19],-44.1%
same,activity,[20],-20.9%
same,Potency,[11],inactive
C=CC(=O)N1CC[C@@H](Oc2nc(Nc3ccc(N4CCC(N5CCN(C)CC5)CC4)cc3)c(C(N)=O)nc2CC)C1,Potency,[1],4.15 µM (active)
same,Potency,[6],0.91 µM (active)
same,Potency,[7],1.62 µM (active)
same,Potency,[11],inactive
same,Potency,[12],inactive
same,Potency,[13],1.69 µM (active)
same,Z-AUC,[13]; [21],-1.18
same,Z-AUC,[13]; measured here: PEO4 Z-AUC,-1.49
Cc1cccc(C(=O)Nc2sc3c(c2C(=O)O)CCCC3)c1,Potency,[1],35.5 µM (active)
same,Potency,[2],inactive
same,Potency,[3],inactive
same,Potency,[4],inactive
same,Potency,[5],inactive
same,Potency,[9],inactive
O=C1Nc2ccccc2/C1=C/c1cc(O)ccc1O,Potency,[6],16.4 µM (active)
same,Potency,[7],18.4 µM (active)
same,activity,[17],-4.65%
same,"activity change, negative = inhibition",[18],-0.984%
same,activity,[19],-18.3%
same,activity,[20],-2.66%
same,Potency,[11],inactive
c1ccc(-c2cc(CCC3CCNCC3)c3ccccc3n2)cc1,Potency,[6],16.6 µM (active)
same,Potency,[7],13.2 µM (active)
same,Potency,[11],inactive
same,Potency,[12],inactive
same,Z-AUC,[13],-0.417 (inactive)
same,Z-AUC,[13]; [21],0.0933
same,Z-AUC,[13]; measured here: PEO4 Z-AUC,0.16
[O-][n+]1cccc(-c2nc3c(Cl)cccc3cc2[C@@H](Nc2ncnc3cccnc23)C(F)(F)F)c1,Potency,[6],0.263 µM (active)
same,Potency,[7],0.468 µM (active)
same,Potency,[11],inactive
same,Potency,[12],inactive
same,Z-AUC,[13],-0.846 (inactive)
same,Z-AUC,[13]; [21],0.42
same,Z-AUC,[13]; measured here: PEO4 Z-AUC,0.695
Cc1ccc(Nc2cc(N[C@@H]3CCCC[C@@H]3N)nnc2C(N)=O)nc1C,Potency,[6],1.05 µM (active)
same,Potency,[7],0.934 µM (active)
same,Potency,[11],inactive
same,Potency,[12],inactive
same,Z-AUC,[13],-0.241 (inactive)
same,Z-AUC,[13]; [21],-0.11
same,Z-AUC,[13]; measured here: PEO4 Z-AUC,0.345
Nc1n[nH]c(N)c1N=Nc1ccc(O)cc1,Potency,[6],13 µM (active)
same,Potency,[7],14.6 µM (active)
same,Potency,[11],inactive
CO[C@H]1C[C@@H]2CC[C@@H](C)[C@@](O)(O2)C(=O)C(=O)N2CCCC[C@H]2C(=O)O[C@H]([C@H](C)C[C@@H]2CC[C@@H](OCCO)[C@H](OC)C2)CC(=O)[C@H](C)/C=C(/C)[C@@H](O)[C@@H](OC)C(=O)[C@H](C)C[C@H](C)/C=C\C=CC=C1C,Potency,[6],0.118 µM (active)
same,Potency,[7],0.0742 µM (active)
same,Potency,[11],inactive

# From PubChem BioAssay (NCATS)
